Source: the supplement of paper PMC6411743
± gives the standard deviation of the averaged measurements. About 6,500 targets were measured; listed, in parts, are those with the largest changes and a random draw of the rest.

Compound: Nc1ncnc2c1ncn2[C@@H]1O[C@H](COP(=O)(O)OP(=O)(O)OP(=O)(O)O)[C@@H](O)[C@H]1O [adenosine triphosphate]
Assay: NP40-soluble protein abundance relative to vehicle (solubility fold change) (ratio); higher = more soluble protein in presence of ATP
In short: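 Across three independent experiments, values are fold changes against the detergent-processed vehicle for each replicate, based on vsn-normalised intensities. The samples were Jurkat crude lysate treated with eight concentrations (0.1 to 10 mM) for 10 min at room temperature and then 3 min at 37 °C. Lysate was solubilised with 0.8% NP40 and benzonase, ultracentrifuged, and the supernatant analysed by TMT-labelled LC-MS/MS.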

UniProt Q5T200, sequence (Q5T200 whole entry): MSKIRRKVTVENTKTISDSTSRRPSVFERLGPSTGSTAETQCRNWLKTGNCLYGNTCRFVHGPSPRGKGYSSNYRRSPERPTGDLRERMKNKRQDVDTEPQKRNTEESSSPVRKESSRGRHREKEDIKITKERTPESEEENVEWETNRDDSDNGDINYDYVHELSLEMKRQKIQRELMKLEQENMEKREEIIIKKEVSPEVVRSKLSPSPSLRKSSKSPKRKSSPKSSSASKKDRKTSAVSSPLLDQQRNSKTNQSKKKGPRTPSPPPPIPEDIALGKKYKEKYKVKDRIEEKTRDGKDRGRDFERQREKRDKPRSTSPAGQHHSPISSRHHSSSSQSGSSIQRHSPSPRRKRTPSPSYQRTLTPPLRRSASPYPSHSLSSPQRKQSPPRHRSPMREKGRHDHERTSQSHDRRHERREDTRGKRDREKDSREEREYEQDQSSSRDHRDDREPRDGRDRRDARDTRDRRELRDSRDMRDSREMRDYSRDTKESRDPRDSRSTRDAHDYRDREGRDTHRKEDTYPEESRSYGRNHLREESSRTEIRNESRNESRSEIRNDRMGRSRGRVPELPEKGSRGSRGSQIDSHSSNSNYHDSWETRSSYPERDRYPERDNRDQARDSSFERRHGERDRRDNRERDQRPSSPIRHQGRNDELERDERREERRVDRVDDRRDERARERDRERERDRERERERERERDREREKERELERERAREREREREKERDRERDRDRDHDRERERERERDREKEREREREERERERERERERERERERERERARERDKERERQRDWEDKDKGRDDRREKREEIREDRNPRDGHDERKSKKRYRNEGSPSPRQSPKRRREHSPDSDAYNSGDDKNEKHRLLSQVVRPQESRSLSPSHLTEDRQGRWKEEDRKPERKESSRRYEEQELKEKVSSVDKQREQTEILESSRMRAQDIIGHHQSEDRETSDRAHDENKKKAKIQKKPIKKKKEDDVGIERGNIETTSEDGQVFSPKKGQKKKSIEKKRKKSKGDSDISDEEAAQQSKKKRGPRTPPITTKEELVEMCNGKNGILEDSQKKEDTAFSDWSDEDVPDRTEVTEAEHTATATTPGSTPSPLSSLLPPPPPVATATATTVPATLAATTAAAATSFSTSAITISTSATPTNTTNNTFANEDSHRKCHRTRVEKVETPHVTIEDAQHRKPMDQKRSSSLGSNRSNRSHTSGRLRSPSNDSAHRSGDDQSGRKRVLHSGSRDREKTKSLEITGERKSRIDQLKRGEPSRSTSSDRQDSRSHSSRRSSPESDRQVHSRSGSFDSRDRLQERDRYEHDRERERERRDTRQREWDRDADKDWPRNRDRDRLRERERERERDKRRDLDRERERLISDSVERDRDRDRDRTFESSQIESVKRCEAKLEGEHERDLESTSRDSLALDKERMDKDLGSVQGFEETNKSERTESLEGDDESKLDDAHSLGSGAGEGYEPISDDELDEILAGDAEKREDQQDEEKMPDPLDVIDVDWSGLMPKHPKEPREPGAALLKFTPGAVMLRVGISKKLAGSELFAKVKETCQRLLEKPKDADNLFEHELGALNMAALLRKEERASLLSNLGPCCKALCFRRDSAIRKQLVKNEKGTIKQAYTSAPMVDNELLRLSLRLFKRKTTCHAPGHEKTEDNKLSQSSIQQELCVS
UniProt Q15036, sequence (Q15036 whole entry): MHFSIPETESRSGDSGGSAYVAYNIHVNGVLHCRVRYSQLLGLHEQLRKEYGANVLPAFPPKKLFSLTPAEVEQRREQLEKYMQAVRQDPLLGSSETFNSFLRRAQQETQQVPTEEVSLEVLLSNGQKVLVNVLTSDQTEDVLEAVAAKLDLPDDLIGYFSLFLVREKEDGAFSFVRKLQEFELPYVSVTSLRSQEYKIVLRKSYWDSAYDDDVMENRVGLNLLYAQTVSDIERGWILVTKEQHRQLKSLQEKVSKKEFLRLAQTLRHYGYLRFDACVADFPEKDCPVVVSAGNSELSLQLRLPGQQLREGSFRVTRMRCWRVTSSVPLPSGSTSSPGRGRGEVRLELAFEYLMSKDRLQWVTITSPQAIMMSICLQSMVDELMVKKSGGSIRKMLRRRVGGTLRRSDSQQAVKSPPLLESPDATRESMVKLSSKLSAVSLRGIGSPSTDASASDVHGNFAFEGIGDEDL
UniProt Q4G0J3, sequence (Q4G0J3 whole entry): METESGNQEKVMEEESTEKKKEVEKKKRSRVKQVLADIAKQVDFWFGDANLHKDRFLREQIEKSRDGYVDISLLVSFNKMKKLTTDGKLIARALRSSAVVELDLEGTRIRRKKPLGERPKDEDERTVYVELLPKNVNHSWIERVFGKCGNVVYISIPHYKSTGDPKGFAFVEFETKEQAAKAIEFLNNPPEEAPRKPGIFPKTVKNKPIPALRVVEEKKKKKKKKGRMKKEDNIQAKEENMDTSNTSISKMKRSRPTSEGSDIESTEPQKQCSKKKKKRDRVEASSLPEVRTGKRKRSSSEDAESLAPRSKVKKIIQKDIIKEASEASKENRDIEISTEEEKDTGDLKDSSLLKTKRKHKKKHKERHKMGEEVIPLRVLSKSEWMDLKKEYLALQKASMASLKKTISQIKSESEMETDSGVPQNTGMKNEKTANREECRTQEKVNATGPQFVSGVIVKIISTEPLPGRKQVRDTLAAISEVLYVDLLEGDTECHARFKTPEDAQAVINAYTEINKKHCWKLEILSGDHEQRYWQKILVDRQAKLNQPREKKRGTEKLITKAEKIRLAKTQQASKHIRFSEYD
UniProt Q6PK18, sequence (Q6PK18 whole entry): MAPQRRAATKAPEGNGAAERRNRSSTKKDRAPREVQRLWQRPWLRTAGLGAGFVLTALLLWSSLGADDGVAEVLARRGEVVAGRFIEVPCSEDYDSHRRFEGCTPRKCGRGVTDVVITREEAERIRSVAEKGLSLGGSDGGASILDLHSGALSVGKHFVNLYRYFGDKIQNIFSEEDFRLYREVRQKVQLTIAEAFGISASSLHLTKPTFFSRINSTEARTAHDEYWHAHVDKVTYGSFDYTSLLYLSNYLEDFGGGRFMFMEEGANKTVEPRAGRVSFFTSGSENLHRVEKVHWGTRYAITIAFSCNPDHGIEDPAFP
UniProt Q13243, sequence (Q13243 whole entry): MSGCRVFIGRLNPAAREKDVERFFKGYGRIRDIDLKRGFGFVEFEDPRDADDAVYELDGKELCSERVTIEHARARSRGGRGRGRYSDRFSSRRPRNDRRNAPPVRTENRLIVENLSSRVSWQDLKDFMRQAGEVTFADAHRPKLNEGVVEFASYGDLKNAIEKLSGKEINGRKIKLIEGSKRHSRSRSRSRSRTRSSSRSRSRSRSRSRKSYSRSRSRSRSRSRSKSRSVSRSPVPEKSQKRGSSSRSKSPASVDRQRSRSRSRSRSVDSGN
UniProt Q8IYD1, sequence (Q8IYD1 whole entry): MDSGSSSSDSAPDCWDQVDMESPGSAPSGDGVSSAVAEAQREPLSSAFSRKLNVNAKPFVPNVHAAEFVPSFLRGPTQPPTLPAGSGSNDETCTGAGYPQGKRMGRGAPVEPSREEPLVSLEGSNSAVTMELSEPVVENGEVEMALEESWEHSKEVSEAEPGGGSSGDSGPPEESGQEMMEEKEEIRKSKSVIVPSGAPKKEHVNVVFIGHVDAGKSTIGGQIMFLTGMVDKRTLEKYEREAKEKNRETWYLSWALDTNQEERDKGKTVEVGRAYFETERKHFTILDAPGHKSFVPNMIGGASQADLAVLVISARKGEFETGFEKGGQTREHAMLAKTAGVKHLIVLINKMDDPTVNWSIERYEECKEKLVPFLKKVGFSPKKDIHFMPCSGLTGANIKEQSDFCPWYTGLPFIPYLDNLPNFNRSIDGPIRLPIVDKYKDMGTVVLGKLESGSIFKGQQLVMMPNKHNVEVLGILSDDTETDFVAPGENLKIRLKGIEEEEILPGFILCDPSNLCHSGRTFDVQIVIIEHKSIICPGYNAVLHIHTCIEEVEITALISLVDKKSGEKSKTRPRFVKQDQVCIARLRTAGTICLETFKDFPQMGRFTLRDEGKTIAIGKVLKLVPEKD
UniProt Q16181, sequence (Q16181 whole entry): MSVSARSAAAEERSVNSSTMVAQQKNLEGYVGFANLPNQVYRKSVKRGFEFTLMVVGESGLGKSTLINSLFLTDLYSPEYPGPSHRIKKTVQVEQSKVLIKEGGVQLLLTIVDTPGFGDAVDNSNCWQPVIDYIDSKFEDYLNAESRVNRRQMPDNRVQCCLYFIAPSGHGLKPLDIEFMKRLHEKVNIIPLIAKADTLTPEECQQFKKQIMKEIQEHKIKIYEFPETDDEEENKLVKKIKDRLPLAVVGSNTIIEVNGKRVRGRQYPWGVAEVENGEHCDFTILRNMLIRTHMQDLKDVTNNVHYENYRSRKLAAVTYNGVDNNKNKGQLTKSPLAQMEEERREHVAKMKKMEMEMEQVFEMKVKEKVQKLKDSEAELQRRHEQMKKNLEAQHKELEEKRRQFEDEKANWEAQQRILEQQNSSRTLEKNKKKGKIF
UniProt Q8TAD8, sequence (Q8TAD8 whole entry): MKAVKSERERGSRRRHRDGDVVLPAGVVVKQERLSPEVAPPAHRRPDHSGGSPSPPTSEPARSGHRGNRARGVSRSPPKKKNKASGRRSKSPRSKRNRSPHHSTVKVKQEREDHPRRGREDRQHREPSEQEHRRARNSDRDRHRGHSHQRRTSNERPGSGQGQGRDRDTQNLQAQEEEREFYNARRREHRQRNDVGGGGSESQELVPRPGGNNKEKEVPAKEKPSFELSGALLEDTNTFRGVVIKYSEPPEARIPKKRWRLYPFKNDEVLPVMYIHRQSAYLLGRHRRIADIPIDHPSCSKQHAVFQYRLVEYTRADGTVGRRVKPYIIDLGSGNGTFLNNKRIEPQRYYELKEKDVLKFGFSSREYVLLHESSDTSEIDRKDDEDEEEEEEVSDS
UniProt Q12981, sequence (Q12981 whole entry): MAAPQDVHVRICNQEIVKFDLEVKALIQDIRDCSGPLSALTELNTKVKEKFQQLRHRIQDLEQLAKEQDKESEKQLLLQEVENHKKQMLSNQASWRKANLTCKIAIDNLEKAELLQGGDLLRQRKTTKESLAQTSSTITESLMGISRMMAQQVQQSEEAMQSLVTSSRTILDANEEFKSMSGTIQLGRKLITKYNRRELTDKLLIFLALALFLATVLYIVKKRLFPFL

Target	NP40-soluble protein abundance (concentration: 1mM)	NP40-soluble protein abundance (concentration: 2mM)	NP40-soluble protein abundance (concentration: 4mM)	NP40-soluble protein abundance (concentration: 6mM)	NP40-soluble protein abundance (concentration: 8mM)	NP40-soluble protein abundance (concentration: 10mM)
UniProt Q13111|K7EPA1	0.987 ± 0.059	0.988 ± 0.028	0.97 ± 0.035	1.03 ± 0.031	0.977 ± 0.036	1.01 ± 0.036
UniProt Q6PK18|Q6PK18-2	1.06 ± 0.02	1.06 ± 0.061	0.955 ± 0.045	1.03 ± 0.074	1.09 ± 0.15	1.04 ± 0.024
DCUN1D3 (UniProt Q8IWE4)	0.923 ± 0.038	0.949 ± 0.049	0.998 ± 0.035	0.92 ± 0.034	0.931 ± 0.039	0.866 ± 0.11
BNIP1 (UniProt Q12981)	0.986 ± 0.051	0.983 ± 0.05	0.98 ± 0.07	1 ± 0.012	0.971 ± 0.049	0.932 ± 0.053
UniProt Q4FZB7	0.985 ± 0.15	1.1 ± 0.23	1.07 ± 0.11	1.01 ± 0.16	1.01 ± 0.029	0.983 ± 0.065
UniProt Q16181|Q16181-2	0.891 ± 0.15	0.979 ± 0.023	0.9086 ± 0.0056	0.963 ± 0.076	0.957 ± 0.026	0.911 ± 0.046
UniProt Q8NI08-2	0.989 ± 0.064	1.03 ± 0.032	1.01 ± 0.016	1.02 ± 0.022	0.989 ± 0.039	0.993 ± 0.024
UniProt Q13438|Q13438-7	0.953 ± 0.036	0.953 ± 0.049	0.94 ± 0.056	0.99 ± 0.069	0.939 ± 0.031	0.952 ± 0.045
UniProt Q5T200|Q5T200-2	1.04 ± 0.057	1.1 ± 0.056	1.15 ± 0.077	1.22 ± 0.094	1.21 ± 0.086	1.29 ± 0.093
GSPT2 (UniProt Q8IYD1)	1.035 ± 0.0061	1.023 ± 0.0095	1 ± 0.016	1.01 ± 0.02	0.991 ± 0.042	0.987 ± 0.037
UniProt Q7L4P6|Q7L4P6-2	0.995 ± 0.085	1.12 ± 0.2	1.23 ± 0.3	1.2 ± 0.21	1.02 ± 0.096	1.12 ± 0.14
UniProt Q15036|Q15036-2	0.88 ± 0.17	0.835 ± 0.14	0.853 ± 0.15	0.808 ± 0.18	0.808 ± 0.12	0.849 ± 0.16
DDX60 (UniProt Q8IY21)	1.2 ± 0.078	1.27 ± 0.093	1.66 ± 0.11	1.73 ± 0.15	1.9 ± 0.16	1.95 ± 0.11
UniProt Q4G0J3|Q4G0J3-3	1.17 ± 0.046	1.22 ± 0.047	1.36 ± 0.021	1.507 ± 0.0071	1.56 ± 0.049	1.71 ± 0.018
SNIP1 (UniProt Q8TAD8)	1.18 ± 0.044	1.22 ± 0.055	1.44 ± 0.085	1.57 ± 0.098	1.67 ± 0.11	1.8 ± 0.1
UniProt Q53GS7|Q53GS7-2	1.18 ± 0.079	1.19 ± 0.12	1.39 ± 0.24	1.54 ± 0.24	1.52 ± 0.2	1.71 ± 0.23
UniProt Q13243	1.5 ± 0.12	1.63 ± 0.088	1.76 ± 0.12	1.95 ± 0.11	1.92 ± 0.13	1.98 ± 0.07
UniProt Q8N766|Q8N766-3	0.974 ± 0.082	0.977 ± 0.065	0.982 ± 0.056	0.878 ± 0.1	0.934 ± 0.013	0.977 ± 0.052
